# Measurements from a collection of fitness landscapes (doi:10.1126/science.1257360).
# The full ranking holds about 140,000 sequences; the median of “enrichment ratio after two sorts for PhoP signalling” is about 0, and the highest 2% start at about 11. The full list was thinned out, with the highest values kept by preference.
# B1: PhoQ; a variant is named by its letters at X, in order, P23837 (parent)
# chain: MKKLLRLFFPLSLRVRFLLATAAVVLVLSLAYGMVALIGYSVSFDKTTFRLLRGESNLFYTLAKWENNKLHVELPENIDKQSPTMTLIYDENGQLLWAQRDVPWLMKMIQPDWLKSNGFHEIEADVNDTSLLLSGDHSIQQQLQEVREDDDDAEMTHSVAVNVYPATSRMPKLTIVVVDTIPVELKSSYMVWSWFIYVLSANLLLVIPLLWVAAWWSLRPIEALAKEVRELEEHNRELLNPATTRELTSLVRNLNRLLKSERERYDKYRTTLTDLTHSLKTPLXXLQXXLRSLRSEKMSVSDAEPVMLEQISRISQQIGYYLHRASMRGGTLLSRELHPVAPLLDNLTSALNKVYQRKGVNISLDISPEISFVGEQNDFVEVMGNVLDNACKYCLEFVEISARQTDEHLYIVVEDDGPGIPLSKREVIFDRGQRVDTLRPGQGVGLAVAREITEQYEGKIVAGESMLGGARMEVIFGRQHSAPKDE
# Variants of: B1
# Experiment: enrichment ratio after two sorts for PhoP signalling (ratio (wild type AVST 3.29)); higher = more functional
# Conditions: with PhoP (E. coli)
row,Variant,enrichment ratio
1,FGIN,≤ 0.25
2,RFYE,≤ 0.25
3,FYWY,≤ 0.25
4,ITNK,≤ 0.25
5,QYEG,≤ 0.25
6,HPNG,≤ 0.25
7,WHVS,≤ 0.25
8,TMMI,0.351
9,WHFQ,1.98
10,DQQP,≤ 0.25
11,FHPL,≤ 0.25
12,LVAW,0.304
13,AKAR,≤ 0.25
14,AIAR,19.7
15,ATMT,≤ 0.25
16,VHMT,≤ 0.25
17,KKAR,≤ 0.25
18,AIMT,22.8
19,SVWQ,≤ 0.25
20,KVQS,≤ 0.25
21,YTFM,≤ 0.25
22,KAFM,≤ 0.25
23,NAFM,≤ 0.25
24,GTFM,≤ 0.25

row,Variant,enrichment ratio
1,MIGM,2.52
2,MKFM,≤ 0.25
3,MIFM,15.8
4,MAFM,14.7
5,MTFM,17.1
6,DKSF,≤ 0.25
7,TGQA,3.89
8,FELW,≤ 0.25
9,SMKH,≤ 0.25
10,SMMN,19.5
11,SMGH,1.91
12,SMIV,≤ 0.25
13,SMQN,≤ 0.25
14,SMTH,4.57
15,SMMH,15.6
16,SMQH,14.9
17,SMNL,2.56
18,SMWH,≤ 0.25
19,SMPV,≤ 0.25
20,SMMV,17.9
21,NSPY,≤ 0.25
22,PHRW,≤ 0.25
23,NLYI,≤ 0.25
24,HIPQ,≤ 0.25

row,Variant,enrichment ratio
1,SEHH,≤ 0.25
2,NIQH,≤ 0.25
3,NTWT,≤ 0.25
4,PEAN,≤ 0.25
5,VIAY,≤ 0.25
6,PFVI,≤ 0.25
7,GNDM,≤ 0.25
8,GENQ,≤ 0.25
9,SMFC,≤ 0.25
10,SMMI,5.18
11,DMMC,≤ 0.25
12,SMMW,≤ 0.25
13,SMMC,16.1
14,SMMS,14.6
15,DVQM,≤ 0.25
16,PNYR,≤ 0.25
17,AGHK,≤ 0.25
18,HLLG,≤ 0.25
19,TDLI,16.1
20,ADLA,0.619
21,AALI,11.9
22,AHLI,4.17
23,ADLI,16.8
24,KDLI,≤ 0.25

row,Variant,enrichment ratio
1,AADK,≤ 0.25
2,ADLT,11.3
3,FDLI,≤ 0.25
4,APLI,0.336
5,AILI,1.77
6,AILT,6.15
7,WYQF,≤ 0.25
8,EELG,≤ 0.25
9,IKSA,≤ 0.25
10,AVVT,0.37
11,QMRR,≤ 0.25
12,ILWV,≤ 0.25
13,GWVK,≤ 0.25
14,ANDK,≤ 0.25
15,AYLI,0.332
16,ANLI,23.1
17,PDDN,≤ 0.25
18,VNIK,≤ 0.25
19,TWLY,≤ 0.25
20,IICF,0.792
21,TICI,2.26
22,TICE,≤ 0.25
23,TICL,1.53
24,TICA,12.3

row,Variant,enrichment ratio
1,TICS,13
2,TICV,6.14
3,IKEC,≤ 0.25
4,LHYP,≤ 0.25
5,KVDK,≤ 0.25
6,TNCA,8.8
7,MNSC,≤ 0.25
8,LNSS,≤ 0.25
9,TNSS,13.1
10,TNSK,≤ 0.25
11,GITC,8.58
12,GISC,11.8
13,TNSC,17.3
14,TNSI,15.8
15,MNSS,0.46
16,GIFC,≤ 0.25
17,TNSR,≤ 0.25
18,IKVK,≤ 0.25
19,LLGD,≤ 0.25
20,MVLD,≤ 0.25
21,RQIY,≤ 0.25
22,GQSC,≤ 0.25
23,GTSC,≤ 0.25
24,GNSC,12.1

row,Variant,enrichment ratio
1,WNPE,≤ 0.25
2,EPTS,≤ 0.25
3,SQPA,≤ 0.25
4,VFCT,≤ 0.25
5,QECT,6.99
6,HEAT,≤ 0.25
7,IECT,16.6
8,YWCT,≤ 0.25
9,EECT,≤ 0.25
10,NECT,14.1
11,VECT,12
12,HELT,≤ 0.25
13,TCCT,7.4
14,IQCT,≤ 0.25
15,HECT,26.3
16,REDM,≤ 0.25
17,DVPV,≤ 0.25
18,MSTY,2.56
19,SPFN,≤ 0.25
20,ACHR,≤ 0.25
21,MCHQ,≤ 0.25
22,FMEW,≤ 0.25
23,ERFY,≤ 0.25
24,LRPR,≤ 0.25

row,Variant,enrichment ratio
1,LISC,≤ 0.25
2,HMCL,2.41
3,SIMT,7.68
4,SEMT,20
5,SWMT,≤ 0.25
6,STMT,16.6
7,SLMT,≤ 0.25
8,QEMT,5.12
9,SPLT,≤ 0.25
10,KYMT,≤ 0.25
11,STLT,12.3
12,SRMT,0.372
13,SQMT,22.7
14,STLA,10.9
15,INDV,≤ 0.25
16,LNTQ,≤ 0.25
17,PDCH,≤ 0.25
18,PGNF,≤ 0.25
19,DWKT,≤ 0.25
20,EFCG,≤ 0.25
21,KSIH,≤ 0.25
22,KPAG,≤ 0.25
23,LQSG,≤ 0.25
24,EPRQ,≤ 0.25

row,Variant,enrichment ratio
1,TQPT,≤ 0.25
2,WMMI,≤ 0.25
3,IPNH,≤ 0.25
4,PVYK,≤ 0.25
5,SMGM,5.78
6,TLQM,15.4
7,SMRM,≤ 0.25
8,SMQM,20.4
9,SGQK,≤ 0.25
10,DWQM,≤ 0.25
11,KAQM,≤ 0.25
12,FQQM,≤ 0.25
13,LAQM,≤ 0.25
14,SGQM,14.7
15,RGQM,≤ 0.25
16,TQQM,17.5
17,IDFL,≤ 0.25
18,SWLW,≤ 0.25
19,FYKC,≤ 0.25
20,FEKG,≤ 0.25
21,DDSK,≤ 0.25
22,RTPK,≤ 0.25
23,TQKM,≤ 0.25
24,MGAV,5.2

row,Variant,enrichment ratio
1,SPQM,≤ 0.25
2,KYQM,≤ 0.25
3,TTQM,12.5
4,FSQM,≤ 0.25
5,FCQM,≤ 0.25
6,TSQM,24
7,YTQM,≤ 0.25
8,SCQM,30.8
9,STQM,12.8
10,SRQM,≤ 0.25
11,KSQM,≤ 0.25
12,LTQM,≤ 0.25
13,RPSF,≤ 0.25
14,GPMM,≤ 0.25
15,AHKW,≤ 0.25
16,PCPS,≤ 0.25
17,AQDI,≤ 0.25
18,SQQM,15.9
19,SLQM,7.14
20,SAQM,8.97
21,HIPP,≤ 0.25
22,TDCL,1.96
23,KHNK,≤ 0.25
24,YPTR,≤ 0.25

row,Variant,enrichment ratio
1,YCAA,≤ 0.25
2,QASN,11.4
3,FVSN,≤ 0.25
4,QRSG,≤ 0.25
5,QASG,17.4
6,KASG,≤ 0.25
7,NASN,≤ 0.25
8,QRSN,≤ 0.25
9,QGSN,20.2
10,FFSN,≤ 0.25
11,GMMP,≤ 0.25
12,DWWS,≤ 0.25
13,RCNY,≤ 0.25
14,NNFP,≤ 0.25
15,QNYN,≤ 0.25
16,NSYV,≤ 0.25
17,AVPN,≤ 0.25
18,FCMQ,1.02
19,FCDG,≤ 0.25
20,QVDG,30.4
21,QSDG,11.8
22,YTDG,≤ 0.25
23,KSDG,≤ 0.25
24,FTDG,≤ 0.25

row,Variant,enrichment ratio
1,FFDG,≤ 0.25
2,QGDG,11.8
3,TSDG,0.59
4,QTDG,13.5
5,TVDG,≤ 0.25
6,PVDG,≤ 0.25
7,LTLA,≤ 0.25
8,HNKA,≤ 0.25
9,AFKV,≤ 0.25
10,RRQL,≤ 0.25
11,RSSV,≤ 0.25
12,VLVH,≤ 0.25
13,TVDW,≤ 0.25
14,TEFQ,8.52
15,TEFS,10.9
16,QEFN,3.01
17,MEFN,7.67
18,QEFH,≤ 0.25
19,TEFA,11.3
20,TEFN,18.2
21,TEFI,9.19
22,TEFP,≤ 0.25
23,TEFC,14.4
24,TEFH,12.1

row,Variant,enrichment ratio
1,MEFH,4.99
2,GKHH,≤ 0.25
3,NVPN,≤ 0.25
4,VKNT,≤ 0.25
5,GVCV,3.13
6,AWFR,≤ 0.25
7,RMDG,≤ 0.25
8,DDGS,≤ 0.25
9,LMRD,≤ 0.25
10,FKNL,≤ 0.25
11,FPYE,≤ 0.25
12,HPWR,≤ 0.25
13,WNMS,≤ 0.25
14,NTFG,≤ 0.25
15,TEFG,19
16,NEFG,≤ 0.25
17,MEFG,5.56
18,WVYE,≤ 0.25
19,PMID,≤ 0.25
20,RGCG,≤ 0.25
21,ADCG,1.58
22,TDCG,13.4
23,ANCG,26.6
24,AKCG,2.88

row,Variant,enrichment ratio
1,PGCG,≤ 0.25
2,NHCG,≤ 0.25
3,VHCG,≤ 0.25
4,AHCG,15.3
5,KDCG,≤ 0.25
6,FDCG,≤ 0.25
7,TGCG,24.4
8,AIDP,≤ 0.25
9,IFDW,≤ 0.25
10,PKQC,≤ 0.25
11,DRKW,≤ 0.25
12,LGNW,≤ 0.25
13,FFWM,≤ 0.25
14,FMLS,≤ 0.25
15,AHIG,≤ 0.25
16,ADIG,≤ 0.25
17,ANIG,29.2
18,REKI,≤ 0.25
